Results filed as inconclusive are left out. The source made the active and inactive calls.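 How the source made its calls, unless noted: active means viability at or below 27.92% in each of two runs, the all-compound median minus 4 SD; inconclusive means no clear call, values can overlap the other calls; inactive means the rest.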
Key:
[1] = reducers of endogenous Her2 protein level, primary screen, SKBR3 breast tumor cells, AlphaScreen, ATP viability (AID 461;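 active means Her2 level under about 52% in both replicate screens, with viability over 70% of control, limit read from the data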;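 on Her2 level: lower value means less Her2 protein in the cells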;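 on viability: percent of carrier control wells set as 100% viability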); conditions: 18-24 h, measured here: SKBR3 viability, ATP luminescence, at 10 µM
[2] = biological target: Receptor tyrosine-protein kinase erbB-2 (Homo sapiens) (UniProt P04626); experiment: as above; conditions: 18-24 h, at 10 µM, stronger effect = lower value
[3] = SK-BR-3 cell growth inhibitors, pilot screen, 24 h, human (AID 572;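 active means viability at or below 10% of carrier control in both of two separate runs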;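 further: compound exposure lasted between 18 and 24 h rather than exactly 24 h; 100% = carrier-treated control wells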); conditions: SK-BR-3 viability, CellTiter-Glo luminescence, at 10 µM, stronger effect = lower value
[4] = HUVEC growth inhibition – cell-based, human, primary screen (AID 575;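 active means viability at or below 30% in both replicate assays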;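 further: 100% = median of untreated cell wells with 0.1% DMSO on each plate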); conditions: HUVEC proliferation, CellTiter-Glo luminescence, 72 h; at 10 µM; stronger effect = lower value
[5] = growth inhibitors of H69AR lung tumor, primary screen, human, duplicate replicates (AID 580;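 active means viability at or under a set limit in both replicates, limit being median viability minus 3 SD, cut at about 48% in these data, passing the limit was not always enough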;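 further: 100% = mean luminescence of untreated wells and 0% = no signal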); conditions: H69AR lung tumor cells viability, ATP luminescence, 72 h; at 10 µM; stronger effect = lower value
[6] = reversal of MRP1-mediated doxorubicin resistance, pilot screen, H69AR cells, doxorubicin co-treatment (AID 601;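 active means viability loss from added drug above about 55%, and viability with drug at most 40%, in both replicates, limit read from the data, passing the limit was not always enough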); conditions: CellTiter-Glo, 72 h, at 10 µM; for differential viability (reversal): stronger effect = higher value
[7] = 384-well plate pilot, post-Golgi transport modulator project, inhibition of yeast transport mutant growth (AID 636; in the data active means inhibition above about 31%); conditions: absorbance 615 nm, about 18 h, stronger effect = higher value
[8] = growth suppression of yeast trafficking mutant, preliminary HTS, modulators of trafficking downstream of Golgi apparatus project, 1536-format plate, OD 615 nm (AID 637; in the data active means inhibition above about 30%); conditions: yeast transport mutant growth, absorbance 615 nm, 18 h; stronger effect = higher value
[9] = OD615 S. cerevisiae growth inhibition, permissive medium, pilot counter-assay, permissive growth control for S. cerevisiae lifespan shortening project (AID 705;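 active means growth inhibition above 25% in both replicates, a cutoff set 3 SD above the mean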); conditions: OD615, 24 h, at 10 µM, stronger effect = higher value
[10] = Restrictive medium S. cerevisiae growth inhibition, OD615, pilot screen of yeast lifespan reduction project, restrictive growth control (AID 706;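 active means growth inhibition above a set limit, 3 SD over mean compound inhibition, in both replicates, cut at about 43% in these data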;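 further: modified DeaD lifespan yeast strain shifted to restrictive glucose medium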); conditions: OD615, 48 h, at 10 µM, stronger effect = higher value
[11] = viability gain of MRP-1-high H69AR cells under doxorubicin, pilot screen, MRP-1 activator project, CellTiter-Glo, duplicate (AID 807;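 active means viability increase at or above a cutoff of the median across tested compounds plus 3 SD, cut at about 8.5% in these data, passing the limit was not always enough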;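 further: compound pretreatment 18-22 h then 72 h combined with doxorubicin; 0% = doxorubicin alone and 100% = vehicle without doxorubicin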); conditions: H69AR viability with doxorubicin, CellTiter-Glo luminescence; at 10 µM; stronger effect = higher value
[12] = growth suppression of beta-catenin knockout HCT116, pilot screen, human colon tumor cells (AID 823;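 active means cell viability at or below a set limit in both duplicate runs, the limit being the all-compound median minus 4 SD, cut at about 23% in these data, passing the limit was not always enough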;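 further: 0% = wells killed by 20 µM Hyamine and 100% = untreated DMSO cell wells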); conditions: CellTiter-Glo, 60 h, at 10 µM, stronger effect = lower value
[13] = growth suppression of PTEN-deleted HCT116, pilot screen, cell-based, HCT116 clonal line, CellTiter-Glo (AID 824); conditions: 60 h, at 10 µM, stronger effect = lower value;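 further: 0% = 20 µM Hyamine control and 100% = vehicle cell control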
[14] = inhibitors of the yeast RAM network, pilot screen, dse1pr::URA3 reporter, 5-FOA selection (AID 869;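 active means inhibition over a set limit, the all-compound mean plus 3 SD, in both replicate runs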;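 further: 0% = DMSO wells with no growth and 100% = 10 µM 1-NA-PP1 with full growth; RAM network block rescues cells from 5-FOA so hits raise OD615 growth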); conditions: S. cerevisiae dse1pr::URA3 5-FOA growth, OD615, 2 d; at 10 µM; stronger effect = higher value; strain carries analog-sensitive mutant Cbk1 kinase
[15] = RAM signaling pathway blockade in yeast – S. cerevisiae, Pdr1DBD-CYC8 efflux-inhibited sensitized strain, primary screen (AID 1298;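 active means RAM network inhibition above 8.4% in each of two replicates, 3 SD over the compound average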;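 further: 0% = DMSO untreated cells without growth and 100% = 10 µM 1-NA-PP1 full growth; higher means more yeast growth rescued from 5-FOA killing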); conditions: S. cerevisiae cbk1-as DSE1-URA3 strain, 5-FOA growth OD615, 2 d; at 50 µM; stronger effect = higher value
[16] = H69AR cells + 2 uM doxorubicin, measured here: viability with 2 uM doxorubicin, stronger effect = lower value
[17] = H69AR cells, compound alone cytotoxicity

Receptor tyrosine-protein kinase erbB-2 (Homo sapiens), sequence (P04626 whole entry, looked up): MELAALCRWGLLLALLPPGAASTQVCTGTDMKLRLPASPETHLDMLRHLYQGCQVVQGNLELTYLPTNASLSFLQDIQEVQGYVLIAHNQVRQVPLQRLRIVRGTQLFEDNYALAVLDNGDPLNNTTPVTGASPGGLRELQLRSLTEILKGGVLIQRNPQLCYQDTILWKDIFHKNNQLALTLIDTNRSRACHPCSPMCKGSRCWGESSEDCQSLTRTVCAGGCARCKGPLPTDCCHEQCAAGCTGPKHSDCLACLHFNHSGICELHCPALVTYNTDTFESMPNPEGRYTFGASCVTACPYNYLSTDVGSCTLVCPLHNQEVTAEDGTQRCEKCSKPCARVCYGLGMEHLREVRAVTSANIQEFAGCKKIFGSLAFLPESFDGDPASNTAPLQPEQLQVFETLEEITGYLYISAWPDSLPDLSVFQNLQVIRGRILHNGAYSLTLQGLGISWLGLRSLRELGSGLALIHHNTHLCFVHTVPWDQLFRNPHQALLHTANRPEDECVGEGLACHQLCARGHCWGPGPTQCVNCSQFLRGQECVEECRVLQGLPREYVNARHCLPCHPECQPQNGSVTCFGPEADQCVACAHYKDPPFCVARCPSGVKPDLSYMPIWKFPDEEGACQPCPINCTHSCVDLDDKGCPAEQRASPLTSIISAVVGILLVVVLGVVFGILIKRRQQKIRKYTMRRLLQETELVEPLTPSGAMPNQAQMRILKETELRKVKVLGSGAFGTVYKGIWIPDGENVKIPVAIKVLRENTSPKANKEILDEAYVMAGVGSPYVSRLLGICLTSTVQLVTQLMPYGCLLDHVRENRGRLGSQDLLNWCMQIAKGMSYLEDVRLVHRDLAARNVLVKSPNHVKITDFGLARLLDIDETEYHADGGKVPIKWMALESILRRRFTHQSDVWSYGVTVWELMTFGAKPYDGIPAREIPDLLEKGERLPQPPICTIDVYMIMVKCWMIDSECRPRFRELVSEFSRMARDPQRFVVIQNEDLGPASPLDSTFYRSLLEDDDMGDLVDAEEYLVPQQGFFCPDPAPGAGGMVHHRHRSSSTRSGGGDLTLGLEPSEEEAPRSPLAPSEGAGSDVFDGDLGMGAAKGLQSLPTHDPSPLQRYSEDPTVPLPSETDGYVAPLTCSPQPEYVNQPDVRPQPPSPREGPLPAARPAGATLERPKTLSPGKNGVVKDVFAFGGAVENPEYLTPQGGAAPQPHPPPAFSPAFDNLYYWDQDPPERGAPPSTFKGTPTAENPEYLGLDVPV

CCCCc1cc(=O)oc2cc(OCC(=O)N(CC)CC)c(Cl)cc12
viability [1]: 98%
Her2 level [2]: 112% (inactive)
viability [3]: 98% (inactive)
viability [4]: 77.9% (inactive)
viability [5]: 79% (inactive)
differential viability (reversal) ([6]; H69AR cells + 2 uM doxorubicin): -17.3% (inactive)
viability [6, 16]: 96.3%
viability [6, 17]: 79%
inhibition [7]: -4% (inactive)
inhibition [8]: -1.17% (inactive)
growth inhibition [9]: -1.69% (inactive)
growth inhibition [10]: 2.79% (inactive)
viability increase [11]: -1.39% (inactive)
viability [12]: 93.5% (inactive)
viability [13]: 89.6% (inactive)
inhibition [14]: -0.34% (inactive)
RAM network inhibition [15]: 5.28% (inactive)

Cc1ccnc(SCCn2c(N3CCN(Cc4ccccc4)CC3)nc3c2c(=O)[nH]c(=O)n3C)n1
viability [1]: 85%
Her2 level [2]: 93.5% (inactive)
viability [3]: 85% (inactive)
viability [4]: 91.7% (inactive)
viability [5]: 87.5% (inactive)
differential viability (reversal) ([6]; H69AR cells + 2 uM doxorubicin): -0.99% (inactive)
viability [6, 16]: 88.4%
viability [6, 17]: 87.5%
inhibition [7]: -3.6% (inactive)
inhibition [8]: -4.59% (inactive)
growth inhibition [9]: 3.26% (inactive)
growth inhibition [10]: 0.065% (inactive)
viability increase [11]: -1.27% (inactive)
viability [12]: 95.7% (inactive)
viability [13]: 99.3% (inactive)
inhibition [14]: 0.145% (inactive)
RAM network inhibition [15]: 2.81% (inactive)

O=C(Cn1nc(Cc2cccnc2)c2ccccc2c1=O)Nc1ccc2c(c1)OCO2
viability [1]: 87%
Her2 level [2]: 96.5% (inactive)
viability [3]: 87% (inactive)
viability [4]: 84.5% (inactive)
viability [5]: 85.2% (inactive)
differential viability (reversal) ([6]; H69AR cells + 2 uM doxorubicin): 9.09% (inactive)
viability [6, 16]: 76.2%
viability [6, 17]: 85.2%
inhibition [7]: -4.8% (inactive)
inhibition [8]: -0.67% (inactive)
growth inhibition [9]: 0.565% (inactive)
growth inhibition [10]: 7.93% (inactive)
viability increase [11]: 2.16% (inactive)
viability [12]: 99% (inactive)
viability [13]: 106% (inactive)
inhibition [14]: 0.975% (inactive)
RAM network inhibition [15]: 2.81% (inactive)

CCOc1cccc(C(=O)N2CCCCC2c2cccnc2)c1 (stereo not drawn)
viability [1]: 98.5%
Her2 level [2]: 96.5% (inactive)
viability [3]: 98.5% (inactive)
viability [4]: 101% (inactive)
viability [5]: 110% (inactive)
differential viability (reversal) ([6]; H69AR cells + 2 uM doxorubicin): 10.3% (inactive)
viability [6, 16]: 99.6%
viability [6, 17]: 110%
inhibition [7]: -0.93% (inactive)
inhibition [8]: -1.13% (inactive)
growth inhibition [9]: -4.46% (inactive)
growth inhibition [10]: -2.66% (inactive)
viability increase [11]: -1.99% (inactive)
viability [12]: 101% (inactive)
viability [13]: 95.2% (inactive)
inhibition [14]: 0.635% (inactive)
RAM network inhibition [15]: 1.95% (inactive)

COc1ccc(C2CC(c3ccco3)n3ncnc3N2)cc1 (stereo not drawn)
viability [1]: 88%
Her2 level [2]: 97% (inactive)
viability [3]: 88% (inactive)
viability [4]: 93.1% (inactive)
viability [5]: 95.4% (inactive)
differential viability (reversal) ([6]; H69AR cells + 2 uM doxorubicin): -3.17% (inactive)
viability [6, 16]: 98.6%
viability [6, 17]: 95.4%
inhibition [7]: -3.07% (inactive)
inhibition [8]: -8.5% (inactive)
growth inhibition [9]: -4.26% (inactive)
growth inhibition [10]: 1.61% (inactive)
viability increase [11]: -0.91% (inactive)
viability [12]: 97.7% (inactive)
viability [13]: 94.6% (inactive)
inhibition [14]: 2.36% (inactive)
RAM network inhibition [15]: 0.32% (inactive)

CCCCn1c(NCc2ccccc2O)nc2ccccc21
viability [1]: 98%
Her2 level [2]: 124% (inactive)
viability [3]: 98% (inactive)
viability [4]: 79.5% (inactive)
viability [5]: 88.1% (inactive)
differential viability (reversal) ([6]; H69AR cells + 2 uM doxorubicin): 4.67% (inactive)
viability [6, 16]: 83.4%
viability [6, 17]: 88.1%
inhibition [7]: -4.27% (inactive)
inhibition [8]: -2.33% (inactive)
growth inhibition [9]: -1.67% (inactive)
growth inhibition [10]: -11.8% (inactive)
viability increase [11]: -5.25% (inactive)
viability [12]: 79.7% (inactive)
viability [13]: 75.1% (inactive)
inhibition [14]: 0.34% (inactive)
RAM network inhibition [15]: 3.36% (inactive)

CCOCC(=O)Nc1nc2c(s1)C(=O)CC(C)(C)C2
viability [1]: 80.5%
Her2 level [2]: 108% (inactive)
viability [3]: 80.5% (inactive)
viability [4]: 97% (inactive)
viability [5]: 83.7% (inactive)
differential viability (reversal) ([6]; H69AR cells + 2 uM doxorubicin): -6.59% (inactive)
viability [6, 16]: 90.3%
viability [6, 17]: 83.7%
inhibition [7]: -7.73% (inactive)
inhibition [8]: 1.5% (inactive)
growth inhibition [9]: -16.7% (inactive)
growth inhibition [10]: -21% (inactive)
viability increase [11]: -2.68% (inactive)
viability [12]: 97.3% (inactive)
viability [13]: 93% (inactive)
inhibition [14]: 2.79% (inactive)
RAM network inhibition [15]: 0.05% (inactive)

COc1ccccc1NC(=O)C1(C)Cc2ccccc2C(=O)O1 (stereo not drawn)
viability [1]: 106%
Her2 level [2]: 108% (inactive)
viability [3]: 106% (inactive)
viability [4]: 102% (inactive)
viability [5]: 91.7% (inactive)
differential viability (reversal) ([6]; H69AR cells + 2 uM doxorubicin): 2.89% (inactive)
viability [6, 16]: 88.8%
viability [6, 17]: 91.7%
inhibition [7]: -2.82% (inactive)
inhibition [8]: 0.67% (inactive)
growth inhibition [9]: -6.73% (inactive)
growth inhibition [10]: 5.93% (inactive)
viability increase [11]: -0.93% (inactive)
viability [12]: 107% (inactive)
viability [13]: 99.8% (inactive)
inhibition [14]: 1.77% (inactive)
RAM network inhibition [15]: 5.4% (inactive)

COC(=O)CCCCC(=O)C1C(=O)CC(C)(C)C(C(=O)OC)C1=O (stereo not drawn)
viability [1]: 91.5%
Her2 level [2]: 118% (inactive)
viability [3]: 91.5% (inactive)
viability [4]: 91.2% (inactive)
viability [5]: 91.7% (inactive)
differential viability (reversal) ([6]; H69AR cells + 2 uM doxorubicin): -3.76% (inactive)
viability [6, 16]: 95.5%
viability [6, 17]: 91.7%
inhibition [7]: 2.08% (inactive)
inhibition [8]: -8% (inactive)
growth inhibition [9]: -15.7% (inactive)
growth inhibition [10]: -6.2% (inactive)
viability increase [11]: -1.69% (inactive)
viability [12]: 94.4% (inactive)
viability [13]: 93.6% (inactive)
inhibition [14]: 1.31% (inactive)
RAM network inhibition [15]: -0.78% (inactive)

— PubChem BioAssay
